Consider 40 compounds from PubChem BioAssay (Tox21).

Records with an inconclusive call do not appear. A call without a number means that no potency is given here. Calls of active or inactive are those of the source. The call rests on the fitted dose curve; in most records, active means well fitted cell-killing curve with a large enough effect in the repeat runs; inconclusive means weak or mixed curves; inactive means flat fitted curve, though single readings scatter.

This assay can be described thus: qHTS RealTime-Glo MT Cell Viability Assay in HepG2 cells - 32 hour (AID 1224877). Further: nearly all actives have a fitted effect of over 55% in size. The note with it: RealTime-Glo luminescence; series mostly up to 76.8 µM. The source says: U.S. Tox21 Program National Center for Advancing Translational Sciences [NCATS] NIH Chemical Genomics Center [NCGC] U.S. Environmental Protection Agency [EPA] National Institutes of Environmental Health Sciences [NIEHS] National Toxicology Program [NTP] U.S. Food and Drug Administration [FDA] Tox21 Assay Overview: Measure of cell viability is critical in the cell-base assay. Analysis of cell viability is necessary for the characterization of cell responses to cytotoxic drugs and environmental stress. A RealTime-Glo MT Cell Viability Assay to monitor cell viability in real time of continues cell culture during 40 hours of compound treatment was used to screen Tox21 10K library compounds in HepG2 cells. The RealTime-Glo MT Cell Viability Assay is a nonlytic, homogeneous, bioluminescent method to measure cell viability in real time using a simple, plate-based method. The assay involves adding NanoLuc luciferase and a cell-permeant prosubstrate to cells in culture. Viable cells reduce the proprietary prosubstrate to generate a substrate for NanoLuc luciferase. This substrate diffuses from cells into the surrounding culture medium, where it is rapidly used by the NanoLuc Enzyme to produce a luminescent signal. The signal correlates with the number of viable cells, making the assay well suited for cytotoxicity studies.
Tox21 Assay Protocol Summary: The mixture of HepG2 cell suspension and reagents were dispensed at 600cells/6 ul/well in 1536-well tissue culture treated black solid bottom plates using a Multidrop dispenser. After the assay plates were incubated at a 37 C/5% CO2 incubator for 5 hours, 23 nL of compounds dissolved in DMSO, positive and negative controls was transferred to the assay plate by a pintool work station. The plates were incubated at 37 C for 40 hours. The luminescence intensity were measured at 0h, 8h, 16h, 24h, 32h and 40h time points using ViewLux plate reader during compound treatment.
(In qHTS, concentration-response curves come from the screen itself.)
As to `COc1cc(C)cc(O)c1`, the Potency result is “inactive”.

Consider `CC(C)(C)N(CCO)CCO`, for which the Potency result was “inactive”.

Take `Nc1cc(C(Cl)=C(Cl)Cl)c(S(N)(=O)=O)cc1S(N)(=O)=O`: the Potency entry was “inactive”.

On to `CC(C)c1ccc2oc3nc(N)c(C(=O)O)cc3c(=O)c2c1`, for which the Potency result is “inactive”.

Regarding `C#CC(O)C(CC)CCCC` (stereo not given), the Potency result is “inactive”.

As to `CN(C)CCOC(c1ccc(Cl)cc1)c1ccccn1` (stereo not given), the Potency result is “inactive”.

With `O=C(O)c1cccc(C(=O)O)n1`, the Potency result was “inactive”.

Turning to `Cc1c(C)n(CCN(C)C)c2ccc(C(=O)OCCN(C)C)cc12`, the Potency result is “inactive”.

`Cc1ccc(Nc2ccc(O)c3c2C(=O)c2ccccc2C3=O)cc1`: the Potency entry is “inactive”.

`CCC(C(=O)NC(N)=O)c1ccccc1` (stereo not given): the Potency result is “inactive”.

As for `Nc1nc(F)nc2c1ncn2[C@@H]1O[C@H](CO)[C@@H](O)[C@@H]1O`, the Potency entry is “inactive”.

For the compound `CC/C=C\C#N`, the Potency result is “inactive”.

`Cc1cc(C)c(NC(=O)CN(CC(=O)O)CC(=O)O)c(C)c1Br`: the Potency entry is “inactive”.

Regarding `CCn1c(=O)c2c(nc(/C=C/c3ccc(OC)c(OC)c3)n2C)n(CC)c1=O`, the Potency result was “inactive”.

Turning to `O=c1[nH]c2ccccc2c(=O)n1CCCl`, the Potency entry was “inactive”.

Take `NS(=O)(=O)c1cc2c(cc1C(F)(F)F)NC(Cc1ccccc1)NS2(=O)=O` (stereo not given): the Potency result is “inactive”.

Regarding `CC1=CCC2C(C1)C2(C)C` (stereo not given), the Potency entry is “inactive”.

For `CCCC(C)C(=O)O` (stereo not given), the Potency result was “inactive”.

Regarding `COC[C@H](c1ccc(C(F)(F)F)cc1)N1CCN(C2(C)CCN(C(=O)c3c(C)ncnc3C)CC2)C[C@H]1C`, the Potency result is “inactive”.

Take `CCOC(=O)Cn1c(=O)sc2cccc(Cl)c21`: the Potency result was “inactive”.

For the compound `CC(=O)N[C@@H](CCC(N)=O)C(=O)O`, the Potency entry is “inactive”.

With `CCCOc1ccccc1-c1nc2n[nH]nc2c(=O)[nH]1`, the Potency result was “inactive”.

For the compound `CN1[C@@H]2CC[C@H]1CC(NC(=O)n1c(=O)[nH]c3ccccc31)C2` (stereo not given in full), the Potency entry is “inactive”.

Consider `C=C(C)C1CC=C(C)C(O)C1` (stereo not given), for which the Potency result is “inactive”.

With `COCc1ccc(COC)cc1`, the Potency entry was “inactive”.

For the compound `O=C(CCOCCOCCOCCOCCC(=O)Nc1c(I)cc(I)c(C(=O)O)c1I)Nc1c(I)cc(I)c(C(=O)O)c1I`, the Potency result was “inactive”.

On to `NCCN1CCNC1=O`, for which the Potency result is “inactive”.

For `O=C(O)c1ccccc1-c1ccc(C(F)(F)F)cc1`, the Potency result is “inactive”.

Consider `N#CCc1ccccc1[N+](=O)[O-]`, for which the Potency entry was “inactive”.

On to `Cc1ccc(N)cc1[N+](=O)[O-]`, for which the Potency result is “inactive”.

For `CN(C)C(=O)Nc1ccccc1`, the Potency result is “inactive”.

Regarding `Cc1c(F)cc2c(=O)c(C(=O)O)cn3c2c1CCC3C` (stereo not given), the Potency entry was “inactive”.

`Cc1ccccc1C(=O)O`: the Potency entry is “inactive”.

Take `CCN(CC)S(=O)(=O)c1ccc(C(=O)O)cc1`: the Potency entry was “inactive”.

Turning to `NC(=O)Nc1nc2ccccc2[nH]1`, the Potency entry is “inactive”.

As for `c1ccc(SCCSc2ccccc2)cc1`, the Potency result is “inactive”.

Take `CCCOCC(C)OCC(C)O` (stereo not given): the Potency result is “inactive”.

On to `NC(=O)CCCCC1CCSS1` (stereo not given), for which the Potency entry was “inactive”.

As to `Nc1[nH]c(=O)ncc1F`, the Potency entry was “inactive”.

Regarding `O=C(O)Cc1cc(I)c(Oc2cc(I)c(O)c(I)c2)c(I)c1`, the Potency result is “inactive”.
